What all share (assay): NCI-60 one-dose screen, 48 h (100 = growth as untreated, 0 = no growth, -100 = all killed)
What all share (conditions): 10 µM unless noted

Test [1] has as its system T-47D breast.
The subject of test [2] is BT-549 breast.
Test [3] deals with MDA-MB-435 melanoma.
The test system of test [4] is SW-620 colon.
The subject of test [5] is MCF7 breast.
The subject of test [6] is HCT-116 colon.
The test system of test [7] is HCC-2998 colon.
The test system of test [8] is KM12 colon.

We go through 16 compounds from PubChem BioAssay (NCI).

This is part of a sample that, as a whole, favours compounds with a hit. Of some 83,000 tested, about 20% had one in any assay.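 Single-concentration screen, 48 h exposure, 96-well plates. Endpoint: percent growth. Below 10 = active.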 Unmarked numbers belong to inactive results. Calls of active or inactive are those of the source.

In the case of `Cn1nc(N)c2cc([C@@H]3Nc4ccc5[nH]ncc5c4[C@H]4C5CCC(C5)[C@@H]34)ccc21` (stereo partly drawn), the growth was 43.6% in test [1]; 38% in test [2]; -66.6% (active) in test [3]; 22.4% in test [4]; 18.8% in test [5]; 14.5% in test [6]. The growth in test [7] was 18%; in test [8] it was 16.6%.
On to `C#CCOc1ccc2ncnc(N3CCN(C(=O)CCl)CC3)c2c1`, for which the growth was -48.7% [8.25 µM] (active) in test [1]; 56.8% [8.25 µM] in test [2]; 86.6% [8.25 µM] in test [3]; 47.1% [8.25 µM] in test [4]; 65.1% [8.25 µM] in test [5]; 27.7% [8.25 µM] in test [6]. Further, the figures for the growth in test [7] and in test [8] were 112% [8.25 µM] and 108% [8.25 µM], respectively.
For `C=C(C)[C@@H]1CC[C@]2(C(=O)OC)CC[C@]3(C)[C@H](CC[C@@H]4[C@@]5(C)C/C(=C/c6cccc(I)c6)C(=O)C(C)(C)[C@@H]5CC[C@]43C)[C@@H]12`, the growth in test [1] is 93.6%; in test [2], 101%; in test [3] it was 96.6%; in test [4], 101%; in test [5] it was 89.2%; in test [6], 95.4%. In addition, the growth in test [7] was 99.7%; in test [8], 101%.
For `CN(C)[C@@H]1C(=O)C(C(=O)NCc2nc3[nH]cnc(=S)c3[nH]2)=C(O)[C@@]2(O)C(=O)C3=C(O)c4c(O)cccc4[C@@](C)(O)[C@H]3C[C@@H]12`, the growth in test [1] is 40.4%; in test [2] it was 54%; in test [3], 33.8%; in test [4] it was 73.8%; in test [5], 16.6%; in test [6], 33.8%. Further, the growth in test [7] is 16.3%; in test [8], 68.5%.
Take `COc1ccc(SC2c3cc(OC)c(OC)cc3Oc3nc(N)c(C#N)c(N)c32)cc1` (stereo not drawn): the growth was -41.9% (active) in test [1]; -79.1% (active) in test [2]; -84.4% (active) in test [3]; -64.5% (active) in test [4]; -58.9% (active) in test [5]; -88.6% (active) in test [6]. The growth in test [7] was -84.3% (active); in test [8], -79% (active).
With `C#CC(F)(F)[C@]1(O)CC[C@H]2[C@@H]3CCC4=CC(=O)CCC4=C3[C@@H](c3ccc(C(C)=O)cc3)C[C@@]21C`, the growth in test [1] was 58.4%; in test [2], 106%; in test [3], 102%; in test [4], 81.1%; in test [5] it was 58%; in test [6] it was 94.9%. In addition, the results for the growth in test [7] and in test [8] were 108% and 29.8%, respectively.
`CC(C)(C)c1cc(C(C)(C)C)cc(S(=O)(=O)Nc2cc3ccccc3cc2C(=O)NCCN)c1`: the growth in test [1] was 5.06% (active); in test [2], 101%; in test [3] it was 0.859% (active); in test [4], -78% (active); in test [5], -10.6% (active); in test [6], 11.9%. In addition, the figures for the growth in test [7] and in test [8] were -38.6% (active) and -33.4% (active), respectively.
Take `O=C1OC(c2ccccc2)C(O)=C1c1ccccc1` (stereo not drawn): the growth was 111% in test [1]; 111% in test [2]; 105% in test [3]; 110% in test [4]; 95.4% in test [5]; 107% in test [6]. The figures for the growth in test [7] and in test [8] were 127% and 95.7%, respectively.
On to `Cn1cc(-c2nonc2-c2c[nH]c3ccccc23)c2cccnc21`, for which the growth in test [1] was 27%; in test [2] it was 58.6%; in test [3], -22.6% (active); in test [4], 14.1%; in test [5] it was 19.4%; in test [6], 24.3%. Further, the values for the growth in test [7] and in test [8] were 69.9% and 20.1%, respectively.
With `COc1cc(C)c(C2C(C#N)=C(N)Oc3n[nH]c(-c4cccs4)c32)cc1C(C)C` (stereo not drawn), the growth in test [1] was 84.4%; in test [2], 102%; in test [3], 105%; in test [4], 101%; in test [5] it was 91.5%; in test [6] it was 103%. Besides, the growth was 93.5% in test [7] and 98.6% in test [8].
Take `CNC(=O)c1cc(Oc2ccc(NC(=O)Nc3ccc(Cl)c(SC)c3)c(F)c2)ccn1`: the growth was -3.32% (active) in test [1]; 64.7% in test [2]; 32.6% in test [3]; 67.5% in test [4]; 30% in test [5]; 30.8% in test [6]. Further, the growth in test [7] is 51.3%; in test [8], 29.3%.
Take `NNCCc1ccc(NC(=O)CCCc2ccc(/C=C/C(=O)NO)cc2)cc1`: the growth in test [1] was -5.44% (active); in test [2], 44.9%; in test [3] it was 66%; in test [4] it was 43.3%; in test [5], 30.8%; in test [6], 35.3%. Also, the growth in test [7] is 95.5%; in test [8], 57.1%.
As to `CCCCCC(=O)Oc1ccc(/C(=C(\C)c2ccc(OC)cc2)c2ccc(OCCN3CCCCC3)cc2)cc1`, the growth in test [1] was 34.8%; in test [2], 72.6%; in test [3], 62.6%; in test [4], 65.1%; in test [5] it was 24.8%; in test [6] it was 53.2%. Further, the growth in test [7] was 66.7%; in test [8] it was 52.8%.
Consider `CC[N+](CC)=c1sc2c(s1)C(c1ccc(Cl)cc1)Oc1ccc(Cl)cc1-2` (stereo not drawn), for which the growth in test [1] was -2.38% (active); in test [2] it was 4.07% (active); in test [3], 2.5% (active); in test [4], 2.29% (active); in test [5], 4.58% (active); in test [6], 6.48% (active). The values for the growth in test [7] and in test [8] were -15.1% (active) and -28.8% (active), respectively.
With `CS(=O)(=O)c1ccc(-n2nc(-c3ccc(Br)cc3)c3ccccc3c2=O)cc1`, the growth in test [1] was 86.5%; in test [2] it was 91.1%; in test [3], 103%; in test [4] it was 104%; in test [5], 85.9%; in test [6], 96.7%. Moreover, the figures for the growth in test [7] and in test [8] were 98% and 102%, respectively.
In the case of `O=c1ccccc(-c2ccc(-c3ccco3)cc2)c1O`, the growth in test [1] was 28.7%; in test [2] it was 28.1%; in test [3], 26.3%; in test [4], 27.8%; in test [5] it was 15.3%; in test [6] it was 21.8%. Further, the results for the growth in test [7] and in test [8] were 41.1% and 23%, respectively.
